PubChem BioAssay AID1159580 (chemical genetic matrix, 2015)
Values joined by “and” are separate entries in the source; they are usually repeats but may differ in a detail not shown here. Identical values can stand only once. Out of some 5,500 compounds screened, about 2,000 (36%) were called active. Not shown: some 18% with an inconclusive outcome. Rule as the data show it: active = normalized growth mostly below about 0.91 (no sharp cut-off); inconclusive = no clear call, values can overlap the other calls; inactive = mostly above about 0.92. The list shows a part of the results.

Assay: chemical genetic growth profiling, strain panel (AID 1159580);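 also: tested at 20 µM; growth read once vehicle control cultures reached saturation at 30 °C; 1 = growth at the plate median or of vehicle wells; lower values mean less growth of the strain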
Settings: S. cerevisiae deletion strains, growth OD
[1] = locus YAL013W, strain DEP1, hits give low values
[2] = locus YMR307W, strain GAS1, hits give low values
[3] = locus YNL153C, strain GIM3, hits give low values

Measured: normalized growth

Cc1c(C(=O)c2cccc3ccccc23)c2cccc3c2n1[C@H](CN1CCOCC1)CO3
inactive: [1] 0.978 | locus YAL040C, strain CLN3, hits give low values 1.01 | locus YCL061C, strain MRC1 (second series), hits give low values 0.986 | locus YDR363W, strain ESC2, hits give low values 0.973 | locus YER002W, strain NOP16, hits give low values 0.998 | [2] 1.01 | [3] 0.983 | locus YNL175C, strain NOP13, hits give low values 0.992 | locus YNL197C, strain WHI3, hits give low values 0.988 | locus YNL224C, strain SQS1, hits give low values 1.02 | locus YOR083W, strain WHI5 (second series), hits give low values 1.02

C=C(C)C1CNC(C(=O)O)C1CC(=O)O (configuration not stated)
inactive: [1] 1.01 | locus YAL021C, strain ccr4, hits give low values 0.995 | locus YAL026C, strain drs2, hits give low values 0.996 | locus YAL030W, strain snc1, hits give low values 0.99 | locus YBL061C, strain skt5, hits give low values 0.992 | locus YBR009C, strain hhf1, hits give low values 0.987 | locus YBR021W, strain FUR4, hits give low values 0.986 | locus YBR023C, strain chs3, hits give low values 0.987 | locus YBR171W, strain sec66, hits give low values 0.986 | locus YBR229C, strain ROT2, hits give low values 1.01 | locus YBR231C, strain swc5, hits give low values 1 | locus YBR279W, strain paf1, hits give low values 0.997 | locus YCL011C, strain gbp2, hits give low values 0.985 | locus YCL016C, strain dcc1, hits give low values 0.998 | locus YCL029C, strain bik1, hits give low values 1.03 | locus YCL061C, strain MRC1, hits give low values 0.999 | locus YCL069W, strain vba3, hits give low values 0.995 | locus YCR088W, strain abp1, hits give low values 0.988 | locus YDL005C, strain med2, hits give low values 0.984 | locus YDL035C, strain GPR1, hits give low values 1.03 | locus YDL040C, strain nat1, hits give low values 0.986 | locus YDL074C, strain BRE1, hits give low values 1.03 | locus YDL101C, strain DUN1, hits give low values 1.02 | locus YDL185W, strain tfp1, hits give low values 1.04 | locus YDL192W, strain arf1, hits give low values 1.02 | locus YDR001C, strain nth1, hits give low values 0.99 | locus YDR069C, strain doa4, hits give low values 0.981 | locus YDR101C, strain arx1, hits give low values 1.01 | locus YDR137W, strain rgp1, hits give low values 0.972 | locus YDR150W, strain NUM1, hits give low values 1.01 | locus YDR159W, strain sac3, hits give low values 0.985 | locus YDR162C, strain NBP2, hits give low values 1.05 | locus YDR195W, strain ref2 0.967 | locus YDR297W, strain sur2, hits give low values 0.993 | locus YDR318W, strain mcm21, hits give low values 1.01 | locus YDR334W, strain swr1, hits give low values 0.992 | locus YDR335W, strain msn5, hits give low values 0.994 | locus YDR388W, hits give low values 1.01 | locus YDR392W, strain spt3, hits give low values 0.947 | locus YDR502C, strain sam2, hits give low values 1.03 | locus YEL003W, strain gim4, hits give low values 0.999 | locus YEL037C, strain rad23, hits give low values 0.988 | locus YEL061C, strain CIN8 (second series), hits give low values 0.986 | locus YEL061C, strain CIN8, hits give low values 1 | locus YER015W, strain faa2, hits give low values 0.993 | locus YER016W, strain bim1, hits give low values 0.978 | locus YER110C, hits give low values 1.02 | locus YER111C, strain swi4, hits give low values 0.996 | locus YER155C, strain BEM2 (second series), hits give low values 0.989 | locus YER155C, strain BEM2, hits give low values 0.99 | locus YER167W, strain BCK2, hits give low values 1.01 | locus YFR010W, strain ubp6, hits give low values 0.996 | locus YGL078C, strain dbp3, hits give low values 1.02 | locus YGL086W, strain mad1, hits give low values 1.02 | locus YGL167C, strain pmr1, hits give low values 0.996 | locus YGL173C, strain kem1, hits give low values 0.983 | locus YGL227W, strain vid30, hits give low values 0.989 | locus YGL240W, strain doc1, hits give low values 1.01 | locus YGL248W, strain PDE1, hits give low values 1.01 | locus YGL253W, strain hxk2, hits give low values 1 | locus YGR135W, strain pre9, hits give low values 1.03 | locus YGR252W, strain gcn5, hits give low values 1.07 | locus YHR013C, strain ard1, hits give low values 0.984 | locus YHR027C, strain rpn1, hits give low values 0.989 | locus YHR030C, strain SLT2, hits give low values 1.01 and 0.998 | locus YHR079C, strain IRE1 (second series), hits give low values 1.02 | locus YHR079C, strain IRE1, hits give low values 0.987 | locus YHR094C, strain hxt1, hits give low values 1.03 | locus YHR129C, strain ARP1, hits give low values 1.02 | locus YHR142W, strain chs7, hits give low values 0.988 | locus YHR200W, strain rpn10, hits give low values 1.01 | locus YIL066C, strain RNR3, hits give low values 1.04 | locus YIL073C, strain SPO22, hits give low values 1.07 | locus YIL125W, strain kgd1, hits give low values 1.02 | locus YIR030C, strain dcg1, hits give low values 1.02 | locus YJL092W, strain hpr5, hits give low values 0.989 | locus YJL095W, strain BCK1 (second series), hits give low values 0.99 | locus YJL095W, strain BCK1, hits give low values 1.05 and 0.992 | locus YJL115W, strain asf1, hits give low values 0.98 | locus YJL129C, strain trk1, hits give low values 1 | locus YJL134W, strain LCB3, hits give low values 1.01 | locus YJL154C, strain vps35, hits give low values 0.99 | locus YJL164C, strain tpk1, hits give low values 0.999 | locus YJL166W, strain qcr8, hits give low values 0.996 | locus YJL168C, strain set2, hits give low values 1.01 | locus YJL187C, strain SWE1 (second series), hits give low values 1.03 | locus YJL187C, strain SWE1, hits give low values 0.998 | locus YJR043C, strain POL32, hits give low values 1.02 | locus YJR066W, strain TOR1, hits give low values 0.931 | locus YJR075W, strain HOC1, hits give low values 1.03 | locus YKL009W, strain mrt4, hits give low values 1.03 | locus YKL068W, hits give low values 1.02 | locus YKL085W, strain MDH1 (second series), hits give low values 1.01 | locus YKL085W, strain MDH1, hits give low values 1.01 | locus YKL160W, strain elf1, hits give low values 1 | locus YKR001C, strain vps1, hits give low values 1.03 | locus YKR026C, strain gcn3, hits give low values 0.971 | locus YKR091W, strain srl3, hits give low values 0.999 | locus YLL001W, strain dnm1, hits give low values 0.994 | locus YLL026W, hits give low values 1 | locus YLL041C, strain sdh2, hits give low values 0.996 | locus YLR027C, strain aat2, hits give low values 0.992 | locus YLR039C, strain RIC1, hits give low values 1.11 | locus YLR058C, strain SHM2, hits give low values 1.02 | locus YLR102C, strain apc9, hits give low values 1.01 | locus YLR113W, strain HOG1, hits give low values 0.987 | locus YLR221C, strain rsa3, hits give low values 0.998 | locus YLR258W, strain gsy2, hits give low values 0.988 | locus YLR262C, strain YPT6 (second series), hits give low values 0.991 | locus YLR262C, strain YPT6, hits give low values 1.09 | locus YLR268W, strain sec22, hits give low values 1.02 | locus YLR320W, strain mms22, hits give low values 0.991 | locus YLR330W, strain CHS5, hits give low values 1.01 | locus YLR342W, strain FKS1 (second series), hits give low values 1.04 | locus YLR342W, strain FKS1, hits give low values 0.987 | locus YLR357W, strain rsc2, hits give low values 0.975 | locus YLR370C, strain arc18, hits give low values 0.986 | locus YLR371W, strain rom2, hits give low values 0.995 | locus YLR384C, strain iki3, hits give low values 0.97 | locus YLR418C, strain cdc73, hits give low values 1.03 | locus YML016C, strain PPZ1, hits give low values 1.02 | locus YML032C, strain rad52, hits give low values 1.03 | locus YML120C, strain ndi1, hits give low values 1 | locus YML124C, strain tub3, hits give low values 1.02 | locus YMR058W, strain fet3, hits give low values 0.993 | locus YMR078C, strain ctf18, hits give low values 1.03 | locus YMR125W, strain sto1, hits give low values 0.97 | locus YMR129W, hits give low values 1 | locus YMR205C, strain PFK2, hits give low values 0.962 | locus YMR223W, strain ubp8, hits give low values 1.02 | locus YMR231W, strain pep5, hits give low values 0.989 | [2] 1.07 | locus YNL067W, strain RPL9B, hits give low values 1.02 | locus YNL071W, strain lat1, hits give low values 0.999 | [3] 1.02 | locus YNL183C, strain NPR1, hits give low values 0.909 | locus YNL209W, strain ssb2, hits give low values 0.991 | locus YNL233W, strain BNI4, hits give low values 1.03 | locus YNL248C, strain rpa49, hits give low values 1.01 | locus YNL250W, strain rad50, hits give low values 1.03 | locus YNL271C, strain bni1, hits give low values 1.02 | locus YNL298W, strain CLA4, hits give low values 1.02 | locus YNL307C, strain MCK1, hits give low values 1.02 | locus YNL322C, strain KRE1 (second series), hits give low values 0.991 | locus YNL322C, strain KRE1, hits give low values 1 | locus YNR049C, strain mso1, hits give low values 0.986 | locus YNR052C, strain pop2, hits give low values 1.01 | locus YOL006C, strain TOP1, hits give low values 1.14 | locus YOL012C, strain htz1 0.909 | locus YOL147C, strain pex11, hits give low values 1.01 | locus YOR001W, strain rrp6, hits give low values 1.01 | locus YOR061W, strain CKA2, hits give low values 1.01 | locus YOR069W, strain VPS5, hits give low values 1.01 | locus YOR070C, strain gyp1, hits give low values 0.985 | locus YOR080W, strain dia2, hits give low values 0.983 | locus YOR083W, strain WHI5, hits give low values 1 | locus YOR106W, strain vam3, hits give low values 1.02 | locus YOR136W, strain idh2, hits give low values 1.02 | locus YOR144C, strain elg1, hits give low values 1 | locus YOR184W, strain ser1, hits give low values 1.02 | locus YOR231W, strain MKK1, hits give low values 0.992 | locus YOR265W, strain rbl2, hits give low values 0.994 | locus YOR270C, strain vph1, hits give low values 1.02 | locus YOR290C, strain snf2, hits give low values 1 | locus YOR316C, strain cot1, hits give low values 1 | locus YPL051W, strain arl3, hits give low values 0.998 | locus YPL055C, strain LGE1, hits give low values 1.03 | locus YPL078C, strain atp4, hits give low values 1.01 | locus YPL106C, strain sse1, hits give low values 0.978 | locus YPL240C, strain hsp82, hits give low values 0.997 | locus YPL256C, strain CLN2, hits give low values 0.977 | locus YPR119W, strain clb2, hits give low values 1 | locus YPR141C, strain kar3, hits give low values 1.03 | locus YPR163C, strain tif3, hits give low values 1.02 | locus YPR167C, strain met16, hits give low values 1.02 | strain wtn01, hits give low values 1.02
